The record followed here is PubChem BioAssay (NCATS).

Assay [1] in a line: qHTS profiling for inhibitors of Plasmodium falciparum (3D7) proliferation (AID 743322; call rule not given here;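 further: infected erythrocytes exposed to compound for 72 h before lysis; 100% = DMSO vehicle wells and 0% = 0.29 µM artemisinin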). The note with it: P. falciparum 3D7 proliferation; at 28.7 µM (top of the series). The essentials: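 Parasite DNA was quantified by SYBR Green I fluorescence (ex 485, em 535 nm) after overnight lysis in saponin/Triton buffer at room temperature. Cultures at 0.3% parasitemia and 2.5% hematocrit were first exposed to compound for 72 h at 37 C; signals were normalised to artemisinin (0.29 uM) and vehicle wells.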

The nature of assay [2]: qHTS profiling for inhibitors of Plasmodium falciparum (DD2) proliferation (AID 743323; call rule not given here). The note with it: lower = more inhibition; at 28.7 µM (top of the series). The essentials: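 P. falciparum Dd2-infected erythrocytes (0.3% parasitemia, 2.5% hematocrit) exposed 72 h at 37 C, 5% CO2. Lysis with SYBR Green, overnight at room temperature, fluorescence 485/535 nm; normalized to 0.29 uM artemisinin and DMSO.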

Assay [3] in a line: qHTS profiling for inhibitors of Plasmodium falciparum (HB3) proliferation (AID 743324).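 Further: 100% = DMSO vehicle wells and 0% = artemisinin-treated control wells.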 The conditions noted are these: Plasmodium falciparum HB3 blood-stage proliferation; at 28.7 µM (top of the series). The essentials: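 SYBR Green fluorescence (485 ex/535 em) of lysed cultures, incubated overnight at room temperature in the dark, quantifies parasite DNA. Infected erythrocytes at 0.3% parasitemia and 2.5% hematocrit were exposed 72 h; values normalized to DMSO and 0.29 uM artemisinin controls.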

Assay [4] in a line: VSVG counterscreen qHTS to identify inhibitors of SARS-CoV-2 cell entry (AID 1645847; calls by dose curve; further: potency means the concentration at half of the fitted maximal effect; nearly all actives have a fitted effect of over 65% in size). The essentials:
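Entry of VSV-G pseudotyped particles into human ACE2-expressing HEK293 cells was measured by luciferase luminescence 48 h after infection, with compound added 1 h beforehand.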

For assay [5], the target named is RecQ-like DNA helicase BLM (Homo sapiens) (UniProt P54132). The assay is described as follows: qHTS Validation Assay for Inhibitors of Bloom's syndrome helicase (BLM) (AID 2364). Further: potency means the concentration at half of the fitted maximal effect. The essentials:
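50 nM BLM preincubated 15 min at room temperature with compound in pH 8.0 Tris buffer containing 2.5 ug/ml poly(dI-dC); started with 200 nM TAMRA/BHQ-2 forked duplex and 2 mM ATP (final). Unwinding read as TAMRA fluorescence increase, two reads 2 h apart.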

Assay [6] can be described thus: Validation screen for small molecules that induce genotoxicity in human embryonic kidney (HEK293T) cells expressing luciferase-tagged ELG1 (AID 493106). Further: 0% is about no effect. An outline of the steps:
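ELG1-luciferase reporter readout (ONE-Glo, 30 min, room temperature) after 16 hr compound treatment at 37 °C of HEK293T cells at 2,000 per well. Rising luminescence flags genotoxic stress.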

Assay [7] has as its target Cytochrome P450 2C19 (Homo sapiens) (UniProt P33261). Briefly: qHTS Assay for Inhibitors and Substrates of Cytochrome P450 2C19 (AID 899). Further: potency means the concentration at half of the fitted maximal effect; nearly all actives have a fitted effect of over 60% in size. An outline of the steps:
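5 nM human CYP2C19 with 10uM Luciferin-H EGE (at KM) in 50mM KPO4, compound preincubated 10 min at 37C, then NADPH regeneration for 60 min at 37C. Luciferin read by luminescence after detection reagent; normalized to 57uM ketoconazole as full inhibition.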

For assay [8], the target named is ATP-dependent 6-phosphofructokinase (Trypanosoma brucei brucei) (UniProt O15648). The assay is described as follows: qHTS Validation Assay to Find Inhibitors of T. brucei phosphofructokinase (AID 485368). The note with it: T. brucei PFK enzyme assay, qHTS 7-point titration; at 57.5 µM (top of the series). An outline of the steps:
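Luminescent ADP detection measures PFK turnover of fructose-6-phosphate (0.5 mM) with ATP (0.1 mM) at pH 8.0. Reaction runs 45 min at room temperature with 1.25 nM enzyme; inhibitors tested as titrations up to 57 uM.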

Assay [9] deals with Bile acid receptor (Homo sapiens) (UniProt Q96RI1). Briefly: qHTS assay for small molecule agonists of farnesoid X receptor signaling (AID 588527; calls by dose curve;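 further: 0% = vehicle basal and 100% = reference agonist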). The conditions noted are these: HEK293T FXR-UAS-bla, beta-lactamase ratio, 16 h; activation: stronger effect = higher value. The essentials: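 FXR-UAS-bla HEK293T cells (10% dialyzed FBS) preincubated 5-7 h at 37 C, then compounds at up to 92 uM for 16 h at 37 C. CCF4 beta-lactamase read-out after 2 h RT. Normalized to chenodeoxycholic acid (100 uM) and DMSO; Hill fit gave EC50 and efficacy.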

Assay [10] concerns the target Rap guanine nucleotide exchange factor 3 (Homo sapiens) (UniProt O95398). Briefly: Confirmatory qHTS for agonist of cAMP-regulated guanine nucleotide exchange factor 3 (EPAC1) (AID 1645881).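 Further: EPAC1 catalysed release of BODIPY-GDP from Rap1B seen as fluorescence loss; 100% = effect of cAMP agonist control; nearly all actives have a fitted effect of over 75% in size.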
In assay [11] the target is Rap guanine nucleotide exchange factor 4 (Homo sapiens) (UniProt Q8WZA2). Briefly: Confirmatory qHTS for agonist of cAMP-regulated guanine nucleotide exchange factor 4 (EPAC2) (AID 1645884).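 Further: nucleotide exchange releases bodipy-GDP from Rap1 and this lowers its fluorescence; on the % scale 0 is the no-effect control and ±100 the full control effect; nearly all actives have a fitted effect of over 65% in size.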
The target is the same in assay [12]. Briefly: Confirmatory qHTS for antagonist of cAMP-regulated guanine nucleotide exchange factor 4 (EPAC2) (AID 1645885). Further: potency means the concentration at half of the fitted maximal effect; nearly all actives have a fitted effect of over 25% in size.
The target in assay [13] is Rap guanine nucleotide exchange factor 3 (Homo sapiens) (UniProt O95398). The assay is described as follows: Counterscreen qHTS for antagonist of cAMP-regulated guanine nucleotide exchange factor 3 (EPAC1) (AID 1645888).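 Further: fluorescence loss as bound BODIPY-GDP is released from Rap1B; % of control where 0% means no effect.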 An outline of the steps:
(§1)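 Rap1B–BODIPY-GDP (250 nM) with 50 uM GDP; compounds pin-transferred to 9.74 nM–152 uM final (activator) or from 7.32 nM upwards (inhibitor). Fluorescence Ex/Em 480/540 nm read at 5 and 30 min, then after adding cAMP or buffer, at room temperature.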

The target is the same in assay [14]. The assay is described as follows: Counterscreen qHTS for agonist of cAMP-regulated guanine nucleotide exchange factor 3 (EPAC1) (AID 1645889). Further: % of control where 0% means no effect; nearly all actives have a fitted effect of over 40% in size. The essentials: as §1
For assay [15], the target named is ATP-dependent DNA helicase Q1 (Homo sapiens) (UniProt P46063). The assay is described as follows: qHTS Validation Assay for Inhibitors of RecQ-Like Dna Helicase 1 (RECQ1) (AID 2353). Further: potency means the concentration at half of the fitted maximal effect. The essentials: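 RECQ1T1 50 nM; forked duplex (20 bp + 30-nt ss tails) 200 nM, ATP 2 mM final; pH 8.0, 2 mM MgCl2, 2.5 ug/ml poly(dI-dC); 15 min compound preincubation; discontinuous kinetic read over 2 h at RT.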

Assay [16] is described as follows: Quantitative high throughput screen for delayed death inhibitors of the malarial parasite plastid, 96 hour incubation (AID 488745). Further: potency means the concentration at half of the fitted maximal effect; nearly all actives have a fitted effect of over 70% in size. The essentials: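 Decreased firefly luciferase luminescence indicates inhibited growth of reporter-integrated P. falciparum after two generations (96 h, 37 C, 5% CO2). Infected erythrocytes at 0.1% parasitemia, 2% hematocrit, in Albumax-supplemented RPMI 1640.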

Assay [17] can be described thus: Quantitative high throughput screen for delayed death inhibitors of the malarial parasite plastid, 48 hour incubation (AID 488752). Further: potency means the concentration at half of the fitted maximal effect; nearly all actives have a fitted effect of over 65% in size. The essentials:
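One-generation (48 h) growth assay: a decrease in luciferase signal from an integrated reporter in P. falciparum-infected red cells (0.1% parasitemia, 2% hematocrit) after compound exposure at 37 C indicates parasite inhibition.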

The target in assay [18] is Peptidyl-prolyl cis-trans isomerase NIMA-interacting 1 (Homo sapiens) (UniProt Q13526). The assay is described as follows: qHTS Validation Assay to Find Inhibitors of Pin1 (AID 504536; active means well fitted inhibition curve with a large enough effect in the polarisation, with a control signal flat, not every such curve was filed as active; the % refers to the polarisation; further: potency means the concentration at half of the fitted maximal effect). The essentials:
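Fluorescence polarization competition: compounds (titration) displace HiFluor-488-labeled Pin1-1b peptide from Pin1 (0.3 uM final) in pH 7.5 HEPES buffer with DTT, 10 min at room temperature; %Activity normalized to no-enzyme wells, curves fitted.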

For assay [19], the target named is Phosphoglycerate kinase, glycosomal (Trypanosoma brucei brucei) (UniProt P07378). The assay is described as follows: qHTS Validation Assay to Find Inhibitors of Phosphoglycerate Kinase (AID 504547). Further: potency means the concentration at half of the fitted maximal effect. The essentials: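 Compounds are pinned into the substrate/PGK mixture, and GAPDH (100nM final) is added to start the reaction by producing 1,3-BPG. After 60 minutes at room temperature, Kinase-Glo Plus is added and luminescence is measured 10 minutes later.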

For assay [20], the target named is Hexokinase-4 (Homo sapiens) + Glucokinase regulatory protein (Homo sapiens) (UniProt P35557+Q14397). The assay is described as follows: qHTS assay for inhibitors of recombinant human GCK-GKRP interaction: Diaphorase-coupled assay (AID 743205). An outline of the steps: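 Signal derives from resorufin generated by diaphorase, linked to GCK turnover of glucose (5 mM) and ATP (0.4 mM). Enzyme complex was added after a 20-minute compound preincubation and monitored for 30 minutes.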

Inconclusive results are not listed. Active and inactive are the calls of the source. Unless noted, the call rests on the fitted dose curve; in most records, active means well fitted curve in the direction sought with a large enough effect; inconclusive means small, poorly fitted or top-dose-only effect, or another doubt; inactive means no such curve, though single readings can be large; an effect the other way counts as inactive or inconclusive.

Sequence of Rap guanine nucleotide exchange factor 4 (Homo sapiens) (Q8WZA2 whole entry, looked up): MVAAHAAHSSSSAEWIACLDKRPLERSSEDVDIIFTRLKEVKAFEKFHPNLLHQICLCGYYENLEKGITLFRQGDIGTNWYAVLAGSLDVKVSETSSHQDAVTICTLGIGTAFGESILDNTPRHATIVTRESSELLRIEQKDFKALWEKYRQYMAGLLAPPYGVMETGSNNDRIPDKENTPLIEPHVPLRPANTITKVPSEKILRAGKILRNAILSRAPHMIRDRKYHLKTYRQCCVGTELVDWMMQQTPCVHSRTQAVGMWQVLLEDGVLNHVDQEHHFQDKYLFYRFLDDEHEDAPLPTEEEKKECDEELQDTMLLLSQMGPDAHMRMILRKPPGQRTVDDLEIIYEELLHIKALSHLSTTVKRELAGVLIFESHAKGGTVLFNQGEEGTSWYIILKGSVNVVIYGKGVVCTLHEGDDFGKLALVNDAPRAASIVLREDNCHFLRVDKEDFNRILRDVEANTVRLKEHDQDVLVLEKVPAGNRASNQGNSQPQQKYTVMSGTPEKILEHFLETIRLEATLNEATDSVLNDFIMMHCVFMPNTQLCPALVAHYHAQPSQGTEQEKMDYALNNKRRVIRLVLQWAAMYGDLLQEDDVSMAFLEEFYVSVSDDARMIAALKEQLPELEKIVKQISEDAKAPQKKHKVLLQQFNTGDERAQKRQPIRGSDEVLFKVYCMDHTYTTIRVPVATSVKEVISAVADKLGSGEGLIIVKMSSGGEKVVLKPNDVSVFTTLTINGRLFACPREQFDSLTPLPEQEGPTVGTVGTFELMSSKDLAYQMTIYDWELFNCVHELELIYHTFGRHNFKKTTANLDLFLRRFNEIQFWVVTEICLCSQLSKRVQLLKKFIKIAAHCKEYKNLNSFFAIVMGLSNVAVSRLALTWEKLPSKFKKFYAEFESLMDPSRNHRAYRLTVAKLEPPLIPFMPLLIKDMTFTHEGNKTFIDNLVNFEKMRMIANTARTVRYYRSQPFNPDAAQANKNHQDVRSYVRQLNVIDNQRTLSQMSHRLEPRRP
Sequence of Rap guanine nucleotide exchange factor 3 (Homo sapiens) (O95398 whole entry, looked up): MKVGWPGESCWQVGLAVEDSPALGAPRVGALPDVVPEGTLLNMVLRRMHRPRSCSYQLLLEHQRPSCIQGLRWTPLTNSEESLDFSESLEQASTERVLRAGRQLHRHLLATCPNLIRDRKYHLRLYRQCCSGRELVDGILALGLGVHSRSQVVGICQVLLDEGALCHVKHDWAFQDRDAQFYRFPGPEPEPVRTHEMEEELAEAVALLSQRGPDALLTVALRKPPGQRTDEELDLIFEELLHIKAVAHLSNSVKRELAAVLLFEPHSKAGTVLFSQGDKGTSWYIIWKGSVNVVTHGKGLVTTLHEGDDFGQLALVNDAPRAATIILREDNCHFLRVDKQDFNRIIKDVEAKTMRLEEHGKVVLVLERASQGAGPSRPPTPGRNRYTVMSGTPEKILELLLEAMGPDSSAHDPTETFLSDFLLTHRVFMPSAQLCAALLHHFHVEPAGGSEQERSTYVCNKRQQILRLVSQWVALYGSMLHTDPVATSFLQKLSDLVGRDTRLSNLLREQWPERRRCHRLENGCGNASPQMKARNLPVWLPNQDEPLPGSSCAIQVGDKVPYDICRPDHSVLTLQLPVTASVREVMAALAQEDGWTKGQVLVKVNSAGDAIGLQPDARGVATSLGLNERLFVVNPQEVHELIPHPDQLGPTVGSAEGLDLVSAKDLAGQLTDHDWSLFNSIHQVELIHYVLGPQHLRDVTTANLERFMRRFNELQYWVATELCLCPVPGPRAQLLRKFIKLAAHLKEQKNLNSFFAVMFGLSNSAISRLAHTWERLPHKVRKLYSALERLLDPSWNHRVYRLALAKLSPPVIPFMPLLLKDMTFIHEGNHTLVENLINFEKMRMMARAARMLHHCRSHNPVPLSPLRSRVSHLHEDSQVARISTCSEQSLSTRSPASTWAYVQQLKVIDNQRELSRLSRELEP
Sequence of Peptidyl-prolyl cis-trans isomerase NIMA-interacting 1 (Homo sapiens) (Q13526 whole entry, looked up): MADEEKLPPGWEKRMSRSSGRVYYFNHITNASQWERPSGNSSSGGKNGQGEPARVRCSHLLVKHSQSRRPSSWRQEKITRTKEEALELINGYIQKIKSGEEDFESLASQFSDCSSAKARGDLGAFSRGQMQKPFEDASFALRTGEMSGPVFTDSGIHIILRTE
Sequence of Phosphoglycerate kinase, glycosomal (Trypanosoma brucei brucei) (P07378 whole entry, looked up): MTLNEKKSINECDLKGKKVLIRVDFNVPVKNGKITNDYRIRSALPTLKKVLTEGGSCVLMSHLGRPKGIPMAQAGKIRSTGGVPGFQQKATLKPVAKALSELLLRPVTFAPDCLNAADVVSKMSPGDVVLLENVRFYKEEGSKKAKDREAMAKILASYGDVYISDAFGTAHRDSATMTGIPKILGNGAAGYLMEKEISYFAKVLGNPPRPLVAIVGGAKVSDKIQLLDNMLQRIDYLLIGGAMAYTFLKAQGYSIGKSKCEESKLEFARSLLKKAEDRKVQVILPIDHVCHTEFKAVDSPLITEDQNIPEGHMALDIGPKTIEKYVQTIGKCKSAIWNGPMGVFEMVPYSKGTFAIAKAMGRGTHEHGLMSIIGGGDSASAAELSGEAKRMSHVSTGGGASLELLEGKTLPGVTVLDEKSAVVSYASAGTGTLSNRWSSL
Sequence of Cytochrome P450 2C19 (Homo sapiens) (P33261 whole entry, looked up): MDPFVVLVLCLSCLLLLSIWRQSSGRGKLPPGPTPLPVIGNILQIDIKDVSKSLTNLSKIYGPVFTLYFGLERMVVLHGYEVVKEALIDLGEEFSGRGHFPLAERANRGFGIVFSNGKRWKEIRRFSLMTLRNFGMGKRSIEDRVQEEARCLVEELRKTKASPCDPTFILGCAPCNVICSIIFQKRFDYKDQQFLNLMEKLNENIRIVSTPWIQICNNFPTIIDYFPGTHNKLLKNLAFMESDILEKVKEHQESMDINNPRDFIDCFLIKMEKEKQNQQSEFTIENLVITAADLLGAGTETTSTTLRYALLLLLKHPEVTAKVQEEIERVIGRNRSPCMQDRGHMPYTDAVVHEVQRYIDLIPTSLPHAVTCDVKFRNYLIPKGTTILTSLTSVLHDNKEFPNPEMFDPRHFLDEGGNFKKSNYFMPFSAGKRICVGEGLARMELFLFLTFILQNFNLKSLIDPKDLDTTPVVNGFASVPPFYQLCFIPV
Sequence of Hexokinase-4 (Homo sapiens) + Glucokinase regulatory protein (Homo sapiens) (P35557 whole entry, looked up): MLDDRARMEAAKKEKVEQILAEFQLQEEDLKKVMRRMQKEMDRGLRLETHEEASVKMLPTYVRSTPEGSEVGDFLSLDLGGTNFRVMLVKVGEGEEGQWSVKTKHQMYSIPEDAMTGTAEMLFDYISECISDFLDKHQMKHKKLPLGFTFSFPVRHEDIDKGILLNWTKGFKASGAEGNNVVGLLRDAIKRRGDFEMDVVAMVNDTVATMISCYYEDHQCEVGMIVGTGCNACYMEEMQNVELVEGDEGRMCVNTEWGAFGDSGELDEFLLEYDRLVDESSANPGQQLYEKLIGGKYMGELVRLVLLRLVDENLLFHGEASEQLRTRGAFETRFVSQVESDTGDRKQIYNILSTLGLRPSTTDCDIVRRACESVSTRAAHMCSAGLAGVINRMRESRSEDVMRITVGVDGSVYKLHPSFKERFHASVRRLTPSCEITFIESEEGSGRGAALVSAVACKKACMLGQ
Sequence of Hexokinase-4 (Homo sapiens) + Glucokinase regulatory protein (Homo sapiens) (Q14397 whole entry, looked up): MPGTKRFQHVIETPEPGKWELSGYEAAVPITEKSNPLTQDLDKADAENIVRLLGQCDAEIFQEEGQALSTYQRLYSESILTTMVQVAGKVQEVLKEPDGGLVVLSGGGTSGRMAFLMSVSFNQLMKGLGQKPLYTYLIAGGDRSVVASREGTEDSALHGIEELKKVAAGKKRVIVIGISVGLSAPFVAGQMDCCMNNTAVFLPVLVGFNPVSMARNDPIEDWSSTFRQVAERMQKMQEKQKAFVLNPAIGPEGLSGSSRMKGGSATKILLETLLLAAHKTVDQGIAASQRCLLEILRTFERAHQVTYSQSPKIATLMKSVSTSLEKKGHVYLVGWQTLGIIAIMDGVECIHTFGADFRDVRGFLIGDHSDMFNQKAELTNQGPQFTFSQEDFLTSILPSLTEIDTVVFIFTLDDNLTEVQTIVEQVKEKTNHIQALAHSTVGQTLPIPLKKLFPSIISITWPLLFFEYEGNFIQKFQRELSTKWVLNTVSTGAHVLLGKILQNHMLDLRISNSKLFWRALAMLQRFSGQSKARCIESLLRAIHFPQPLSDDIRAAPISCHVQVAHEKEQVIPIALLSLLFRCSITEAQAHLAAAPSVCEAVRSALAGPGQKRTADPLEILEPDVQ
Sequence of ATP-dependent DNA helicase Q1 (Homo sapiens) (P46063 whole entry, looked up): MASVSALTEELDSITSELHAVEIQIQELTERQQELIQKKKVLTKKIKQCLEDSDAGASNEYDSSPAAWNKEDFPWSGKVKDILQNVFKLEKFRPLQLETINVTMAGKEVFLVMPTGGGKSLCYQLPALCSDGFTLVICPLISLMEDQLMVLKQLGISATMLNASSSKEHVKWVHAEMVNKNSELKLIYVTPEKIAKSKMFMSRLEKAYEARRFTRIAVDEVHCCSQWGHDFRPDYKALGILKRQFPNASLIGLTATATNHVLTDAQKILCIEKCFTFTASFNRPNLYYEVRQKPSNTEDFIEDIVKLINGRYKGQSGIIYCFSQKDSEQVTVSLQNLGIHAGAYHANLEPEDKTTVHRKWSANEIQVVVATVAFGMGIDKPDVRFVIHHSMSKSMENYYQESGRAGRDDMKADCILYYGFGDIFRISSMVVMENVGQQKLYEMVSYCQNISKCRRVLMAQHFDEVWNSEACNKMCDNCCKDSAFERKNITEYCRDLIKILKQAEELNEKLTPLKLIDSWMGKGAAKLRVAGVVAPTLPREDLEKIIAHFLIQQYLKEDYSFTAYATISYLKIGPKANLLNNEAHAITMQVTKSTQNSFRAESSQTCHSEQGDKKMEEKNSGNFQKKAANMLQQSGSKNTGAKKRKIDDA

In [1], `O=C(O)c1ccccc1C(=O)Nc1ccc(-c2ccccc2)cc1` showed a remaining parasite growth % (stronger effect = lower value) of 93.1%. The compound further showed an activity, percent of control in [2] of 92.6%. The same compound yielded a remaining proliferation (% of control), lower = more inhibition in [3] of 75.7%.

`Oc1ccc(-c2nc(-c3ccc(F)cc3)c(-c3ccncc3)[nH]2)cc1`: in [4], the Potency is 3.04 µM (active).

Turning to `Nc1nc(N)c2nc(CNc3ccc(C(=O)NC(CCC(=O)O)C(=O)O)cc3)cnc2n1` (stereo not given), the Potency in assay [5] is 20 µM (active). Further, the compound was called inactive in assay [6].

As for `O=c1c(O)c(-c2cc(O)c(O)c(O)c2)oc2cc(O)cc(O)c12`, in [7], the Potency was 10 µM (active).

Regarding `CN1C2CCC1CC(OC(=O)C(CO)c1ccccc1)C2` (stereo not given), the result in assay [8] was inactive.

Turning to `CC(C)COC(=O)c1ccccc1C(=O)OCC(C)C`, in assay [9], the activation was -1.69% (inactive). In addition, the outcome in [10], in assay [11], in assay [13] and in assay [14] was inactive. Also, in assay [12], the Potency is 37.9 µM (active).

For the compound `N#C/C(=C\c1ccc(O)c(O)c1)C(=O)NCCCNC(=O)/C(C#N)=C/c1ccc(O)c(O)c1`, the Potency is 0.447 µM (active) in [15]; 8.28 µM (active) in assay [16]; 10.4 µM (active) in assay [17]; 0.849 µM (active) in assay [18]; 1.9 µM (active) in [19]. Moreover, the outcome in assay [20] was inactive.
